Experimental data published in PubChem BioAssay (NCI).
This is part of a sample that, as a whole, favours compounds with a hit. Of some 79,000 tested, about 15% had one in any assay. Rule as the data show it: active = growth inhibition above about 70%; inactive = the rest.

Assays:
[1] = NCI Yeast Anticancer Drug Screen. Data for the rad50 strain (AID 155);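 also: 0% = growth of vehicle-only cultures of the same strain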; details: S. cerevisiae rad50 strain growth inhibition; at 50.0 µM; stronger effect = higher value
Method in brief: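 Inhibition values express reduced yeast growth in compound-treated cultures relative to vehicle-treated controls.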

[2] = NCI Yeast Anticancer Drug Screen. Data for the mec2-1 strain (AID 157); details: S. cerevisiae mec2-1 strain, at 50.0 µM, stronger effect = higher value
Method in brief: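 Vehicle-treated cultures served as reference for growth inhibition of compound-exposed mec2-1 yeast.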

[3] = NCI Yeast Anticancer Drug Screen. Data for the sgs1 mgt1 strain (AID 161);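 also: 0% = growth of cultures given vehicle only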; details: S. cerevisiae sgs1 mgt1 strain, at 50.0 µM, stronger effect = higher value
Method in brief: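 Mutant yeast exposed to compound; growth scored against vehicle-only wells.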

[4] = NCI Yeast Anticancer Drug Screen. Data for the cln2 rad14 strain (AID 165);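 also: 0% = growth equal to vehicle treated cultures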; details: S. cerevisiae cln2 rad14 strain, at 50.0 µM, stronger effect = higher value
Method in brief: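 Each compound was tested on cln2 rad14 yeast. Inhibition of growth was calculated against vehicle-exposed controls.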

[5] = NCI Yeast Anticancer Drug Screen. Data for the bub3 strain (AID 167); details: S. cerevisiae bub3 mutant strain, at 50.0 µM, stronger effect = higher value
Method in brief: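 Steps: expose the mutant yeast strain to compound; grow alongside vehicle-treated cultures; measure growth; express inhibition against the vehicle cultures.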

[6] = NCI Yeast Anticancer Drug Screen. Data for the mlh1 rad18 strain (AID 175); details: S. cerevisiae mlh1 rad18 strain growth inhibition; at 50.0 µM; stronger effect = higher value
Method in brief: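 Vehicle-treated cultures served as the reference for growth inhibition in a yeast strain carrying DNA damage repair alterations exposed to each compound.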

Measured: growth inhibition

CC(=O)OCC(=O)[C@H]1CC[C@@H]2[C@]1(C)CC=C1[C@]23C=C[C@]2(C[C@@H](OC(C)=O)CC[C@]12C)C1C(=O)OC(=O)C13 (stereo partly specified)
inactive: [1] -9.65% | [2] 3.4% | [3] -0.6% | [4] -8.35% | [5] 4.65% | [6] 26.9%

COc1ccc(C(c2cc3c(cc2O)OCO3)N2CCOCC2)c(OC)c1 (stereo unspecified)
inactive: [1] -75.2% | [2] -31.1% | [3] 4.15% | [4] -25.9% | [5] -29.6% | [6] -17.9%

Cc1ccc(-c2cs/c(=N\N=C3/CSC(=O)N3Cc3ccccc3)n2-c2cccc(C)c2)cc1
inactive: [1] 24.4% | [2] 1.2% | [3] -11.2% | [4] -4.3% | [5] 4.1% | [6] 22.2%

CC1CC(C#N)=C(NC#N)NC1=O (stereo unspecified)
inactive: [1] -0.5% | [2] 12.4% | [3] 19.2% | [4] 5.55% | [5] -0.75% | [6] 9.4%

CCOC(=O)C(C(C)=O)C(c1ccc(N(C)C)cc1)C(C(C)=O)C(=O)OCC (stereo unspecified)
inactive: [1] 8.75% | [2] -7% | [3] 7.75% | [4] -6.2% | [5] -4% | [6] 9.45%

COC(=O)C(Nc1ccc(OC)cc1)c1ccccc1 (stereo unspecified)
inactive: [1] -3.85% | [2] -1.35% | [3] -8.6% | [4] -21.6% | [5] 4% | [6] -13.6%

N#Cc1ccc(OCCCCCOc2ccc(C#N)cc2)cc1
inactive: [1] -11.2% | [2] -0.65% | [3] -1.15% | [4] -43.1% | [5] -2.6% | [6] -5.8%

CCOc1c2ccsc2c(OCC)c2ccsc12
inactive: [1] -14.9% | [2] -25.8% | [3] -10.2% | [4] 6.05% | [5] -5.15% | [6] -35.8%

C=CCC1(C(=O)NC)c2ccccc2-c2ccccc21
inactive: [1] -8.85% | [2] -6.4% | [3] 1% | [4] -18.8% | [5] 43.1% | [6] -38.1%

O=C1CCCc2ccc([N+](=O)[O-])c(O)c21
inactive: [1] 11% | [2] 10.1% | [3] -2.55% | [4] 4.4% | [5] 9.8% | [6] 8.65%

COc1ccc(C2=Nc3ccccc3NC(=O)C2)cc1
inactive: [1] -10.2% | [2] -20.9% | [3] -12.6% | [4] 11.4% | [5] -17.1% | [6] -19.9%

CCC(c1cccc(OC)c1)C(C(=O)O)c1ccc(OC)cc1 (stereo unspecified)
inactive: [1] 5% | [2] 17.5% | [3] 12.6% | [4] 7.15% | [5] 7.35% | [6] 27.2%

O=C1Nc2ccccc2CS1
inactive: [1] 0.55% | [2] -4.9% | [3] -2.1% | [4] -5.85% | [5] 6.95% | [6] -1.05%

CC(C)(C)SC(=S)SCC(=O)c1cc2ccccc2o1
inactive: [1] 35.7% | [2] 3.5% | [3] 41.4% | [4] 30.1% | [5] 40.8% | [6] 37.9%

CC(O)C(O)C(=O)NN (stereo unspecified)
inactive: [1] -1% | [2] 0.3% | [3] 11.4% | [4] 4% | [5] -2.9% | [6] -6.95%

CC(NC(=O)c1ccc(C(C[N+](=O)[O-])SCCC(=O)O)cc1)C(=O)O (stereo unspecified)
inactive: [1] 18.9% | [2] 7.2% | [3] 26.2% | [4] 5.55% | [5] -15.9% | [6] 1.2%

CCCCNC(=O)C(c1ccccc1)c1ccccc1
inactive: [1] 22.1% | [2] 14.9% | [3] 10.8% | [4] -12.3% | [5] 14.3% | [6] 4.2%

CC(C)(CN1CCCCC1)C(=O)/C=C/c1ccc(Cl)cc1
inactive: [1] 34.6% | [2] 11.9% | [3] 36.2% | [4] 38.5% | [5] 12.6% | [6] 46.7%

Clc1ccc(OCC(COc2ccc(Cl)cc2)(COc2ccc(Cl)cc2)COc2ccc(Cl)cc2)cc1
inactive: [1] -0.75% | [2] 2.75% | [3] -4.8% | [4] 5.9% | [5] -4.45% | [6] 0.7%

O=[N+]([O-])c1ccc(OCCO)c([N+](=O)[O-])c1
inactive: [1] 6.75% | [2] -5.85% | [3] -22.4% | [4] -11.5% | [5] -0.15% | [6] 10%

CC1CCc2ccccc2N1C(=O)c1cccc([N+](=O)[O-])c1C(=O)O (stereo unspecified)
inactive: [1] -6.1% | [2] 2.7% | [3] 27.4% | [4] -11.6% | [5] 21.7% | [6] 5.5%

CC(C(=O)O)C(C)C(=O)Nc1ccccc1 (stereo unspecified)
inactive: [1] 33.9% | [2] 6.15% | [3] 11.1% | [4] 24.4% | [5] 1.5% | [6] 28.4%

Cc1c(Cl)c(=O)oc2cc(OCC(O)COC(C)C)ccc12 (stereo unspecified)
inactive: [1] -23.7% | [2] -30.9% | [3] -36.3% | [4] -23.2% | [5] -13.3% | [6] -25.4%

CCCCC(CC)C1OCCS1 (stereo unspecified)
inactive: [1] 5.95% | [2] -24.4% | [3] -4.3% | [4] 1.9% | [5] -17% | [6] -10%

CCN(CC)Cc1cc(Nc2ncnc3sc(C)c(C)c23)ccc1O
inactive: [1] 9.05% | [2] 9.95% | [3] 1.3% | [4] -13.2% | [5] -10.3% | [6] -15.7%

CCCCCOC(=O)CC(CC(=O)OCCCCC)C(=O)OCCCCC
inactive: [1] 14.3% | [2] 5.15% | [3] 14% | [4] -3.8% | [5] -28.6% | [6] 1.75%

Cc1ccc2c(c1)C(O)(CC(=O)c1ccccc1)C(=O)N2 (stereo unspecified)
inactive: [1] 35.4% | [2] 0.55% | [3] 7% | [4] -47.9% | [5] -6.6% | [6] 1.35%

COc1cc(O)c(C(C)=O)c2c1C=CC(C)(C)O2
inactive: [1] -4.95% | [2] -47.1% | [3] -19.9% | [4] -16.8% | [5] -13.8% | [6] -14.7%

CCN(CC)CCOC(=O)c1ccc(N=Nc2ccc(O)cc2)cc1
inactive: [1] 7.25% | [2] -0.8% | [3] -17.9% | [4] -6.25% | [5] 1% | [6] -5.7%

CCC(OC(C)=O)c1ccccc1 (stereo unspecified)
inactive: [1] 12.8% | [2] 17.2% | [3] 11.5% | [4] 6.45% | [5] 27.4% | [6] 1.5%

Oc1ccc(-c2cc(-c3cc(-c4ccc(O)cc4)no3)on2)cc1
inactive: [1] -1.95% | [2] -3.5% | [3] -10.8% | [4] -11.7% | [5] -32.3% | [6] -7.1%

Cc1cc2nc(-c3ccccn3)c(-c3ccccn3)nc2cc1C
inactive: [1] 2.05% | [2] -18.9% | [3] 6.9% | [4] 20.1% | [5] -7.75% | [6] 21.4%

C1CCCN(/N=N/N2CCCCCC2)CC1
inactive: [1] -1.5% | [2] 0.4% | [3] -1.7% | [4] -19.1% | [5] 10.8% | [6] 6.65%

COc1cc([N+](=O)[O-])c(C=O)c(C(=O)O)c1OC
inactive: [1] 6.5% | [2] -1.85% | [3] -10.3% | [4] 13.7% | [5] 1.75% | [6] 4.9%

CC1(C)OC1(C(=O)C=[N+]=[N-])c1ccccc1 (stereo unspecified)
inactive: [1] -14.8% | [2] -17.8% | [3] -23.9% | [4] -15.8% | [5] -13.6% | [6] -29.4%

O=c1c(Br)c(-c2ccccc2)[nH]c2ccccc12
inactive: [1] 2.95% | [2] -12.8% | [3] -32.5% | [4] 0.9% | [5] -5.7% | [6] 7.7%

CN1CCN(CCCN2CC(=O)N3Cc4ccccc4CN3C(=O)C2)CC1
inactive: [1] -26.6% | [2] -1.35% | [3] -9.45% | [4] 1% | [5] 5.15% | [6] -3%

OC1COC(c2ccccc2)OC1C(O)C1OC(c2ccccc2)OCC1O (stereo unspecified)
inactive: [1] 5.3% | [2] -3.8% | [3] 12.2% | [4] -38.9% | [5] -8.2% | [6] 10.7%

CCCNC(=S)/N=C/c1c(O)cc(C)oc1=O
inactive: [1] -51.6% | [2] -65.6% | [3] -24.2% | [4] -0.3% | [5] -18.5% | [6] -42.2%

O=C1c2ccc3ccccc3c2C(=O)c2ccc3ccccc3c21
inactive: [1] -20.6% | [2] -4.5% | [3] -3.65% | [4] -30.2% | [5] -12.3% | [6] -16.8%

S=c1[nH]ncc(SCc2ccccc2)c1SCc1ccccc1
inactive: [1] 2.95% | [2] 2.85% | [3] -8.05% | [4] -15.1% | [5] 7.1% | [6] 7.55%
